# The sample as a whole holds a higher share of hits than the screen did.
# 14-3-3 PPI: modulators of 14-3-3 gamma protein binding, primary screen, biochemical, fluorescence polarization; 160,000 tested, 0.19% active; inhibition, % at 40 µM; FP, 14-3-3gamma / TMR-pS259-Raf peptide binding; 14-3-3 protein gamma (Homo sapiens), P61981; in the data active = inhibition above about 30%
# Target sequence (P61981 whole entry, looked up): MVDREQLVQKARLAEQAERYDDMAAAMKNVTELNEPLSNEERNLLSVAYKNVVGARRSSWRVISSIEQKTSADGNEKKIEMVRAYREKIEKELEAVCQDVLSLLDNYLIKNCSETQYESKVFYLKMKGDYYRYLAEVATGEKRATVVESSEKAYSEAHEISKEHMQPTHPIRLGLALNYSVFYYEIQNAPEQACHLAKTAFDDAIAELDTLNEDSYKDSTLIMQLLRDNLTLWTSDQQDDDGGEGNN
# Hits are given with their value; - = inactive; + = active, no number; ! = not confirmed by another sample.
SMILES,14-3-3 PPI
COc1ccc(-c2nc3ccccc3c(C(=O)Nc3ccc(Br)cc3)c2C)cc1,-
O=S(=O)(Nc1ccc(Cl)c(C(F)(F)F)c1)c1cccnc1,-
CCOc1cc(C2c3c(-c4ccc(OC)cc4)n[nH]c3C(=O)N2c2ccc(Br)cc2)ccc1O (stereo unspecified),-
Cc1cc([N+](=O)[O-])ccc1-c1ccc(C=Cc2ccc3cccc(O)c3n2)o1,143.5
COC(=O)CN1C(c2ccc(OC)cc2)=Nc2ccc(Br)cc2C1c1ccccc1 (stereo unspecified),-
Cc1ccc2nc(-c3cc(N=Cc4ccccc4O)ccc3Cl)oc2c1,-
CCn1c(CSc2nnc(-c3cccnc3)n2-c2ccccc2C)nc2cc(C(=O)O)ccc21,126.9
CC(=O)Nc1ccc(N=Cc2nc(-c3ccc(C)cc3)oc2O)cc1,-
CCOc1ccc(C2/C(=C(\O)c3ccc(Cl)cc3)C(=O)C(=O)N2CCO)cc1 (stereo unspecified),-
COc1ccc2cc3cc(C(=O)NC(C)CCc4ccccc4)sc3nc2c1 (stereo unspecified),-
CCN1/C(=C/c2ccc3cc(OC)ccc3[n+]2CC)Sc2ccc(Cl)cc21,-
COc1ccc(CCN2C(=S)NC3CC2(C)Oc2ccc(C)cc23)cc1OC (stereo unspecified),-
Fc1cccc(C2C=C(c3ccc(Cl)cc3)Nc3nnnn32)c1 (stereo unspecified),-
O=c1oc2cc(O)ccc2cc1-c1nc(-c2cccs2)cs1,-
CCN(C(=O)c1cc2cc3ccc(OC)cc3nc2o1)c1cc(C)ccc1C,-
O=C(Nc1ccc(F)cc1)Nc1ccc(Cc2ccncc2)cc1,-
Cc1nc2ccc(C(=O)O)cc2c2c1CC(C)S2 (stereo unspecified),73.4
CC(=O)NC1=NN(C(C)=O)C(C)(c2ccc3c(c2)OCO3)S1 (stereo unspecified),-
CSc1nnc2c(n1)OC(c1ccc(N(C)C)cc1)Nc1ccccc1-2 (stereo unspecified),-
COc1ccc(Nc2cc(C)nc3ccccc23)cc1,38
CCCSc1nnc2c(n1)OC(c1cccs1)Nc1ccc(Br)cc1-2 (stereo unspecified),-
Cc1ccc(CSc2nnc3c(n2)OC(c2ccncc2)Nc2ccccc2-3)cc1 (stereo unspecified),76
CCOCCn1cnc2sc(C(=O)N3CCCc4ccccc43)c(C)c2c1=O,-
CC(C)(C)OC(=O)C1C(=O)CC(C)(O)C(C(=O)OC(C)(C)C)C1c1cccc([N+](=O)[O-])c1 (stereo unspecified),-
CCCSc1nnc2c(n1)OC(c1ccc(N(CC)CC)cc1)Nc1ccccc1-2 (stereo unspecified),39.0
SMILES,14-3-3 PPI
COc1ccc(OC)c(C=Cc2ccc3cccc(O)c3n2)c1,-
NS(=O)(=O)c1ccc(CCNS(=O)(=O)c2ccc3c(c2)CCN3C(=O)C2CC2)cc1,-
CCc1ccc(O)c(N=Cc2cccc(C)c2O)c1,-
Cc1cc(=O)c2c(ccc3ccccc32)[nH]1,-
CC1=NN(C(=O)c2ccc(Cl)cc2)C(O)(c2cccc([N+](=O)[O-])c2)C1 (stereo unspecified),-
CC(=O)N1CCC2(CC1)CC(=O)c1cc(OCC(=O)NCc3ccccn3)ccc1O2,103
COc1ccc(CNC(=O)c2ccc3c(c2)N(Cc2ccccc2C)C(=O)CS3)cc1,-
CCOC(=O)C(Cc1ccc(OC)c([N+](=O)[O-])c1)NC(=O)CC (stereo unspecified),-
O=[N+]([O-])c1ccccc1-c1ccc(C=Cc2ccc3ccccc3n2)o1,-
CCOC(=O)C1=C(C)Nc2ncnn2C1c1ccc(C(=O)OC)cc1 (stereo unspecified),-
O=C(CSc1nnc(-c2ccco2)c(-c2ccco2)n1)Nc1ccccc1[N+](=O)[O-],-
COc1ccc(Nc2ccc3c4c(ncnc24)-c2ccccc2C3=O)cc1,-
O=C1c2ccccc2C(=O)c2c(I)cccc21,-
CN(Cc1ccccc1)C1CCN(Cc2ccccc2Cl)CC1,-
FC(F)(F)c1cccc(-c2noc(-c3cccc(Br)c3)n2)c1,-
CCC1CCCCN1C(=O)c1ccc(N2CC3CC(C2)c2cccc(=O)n2C3)c(NC(=O)c2ccncc2)c1 (stereo unspecified),-
CCCSc1nnc2c(n1)OC(c1cccc(C)n1)Nc1ccccc1-2 (stereo unspecified),-
C=CCSc1nnc2c(n1)OC(c1ccc(C(=O)OC)cc1)Nc1ccccc1-2 (stereo unspecified),-
CCOc1ccc(C2Nc3ccccc3-c3nnc(SCC)nc3O2)cc1 (stereo unspecified),-
C=C(C)CSc1nc2sc3c(c2c(=O)n1-c1ccccc1)CCC3,-
O=C(c1ccc(F)cc1)N1CCC(O)(c2cccnc2)CC1,-
C=CCNc1ccc2c3c(cccc13)C(=O)N(c1ccccc1)C2=O,158.1
O=C(NCc1cccnc1)c1cc2nc(-c3cccs3)cc(C(F)(F)Cl)n2n1,39.4
COc1cc(C2C3=C(CCCC3=O)NC3=C2C(=O)CCC3)cc(Br)c1O,-
CC1=C(C(=O)Nc2ccc(C)cc2C)C(c2cccc(Br)c2)NC(=O)N1 (stereo unspecified),-
CCC(C)N1C(=O)CN(C2CCC(C)CC2)C(=O)C1c1ccc(F)cc1 (stereo unspecified),-
Cc1ccc(C)c(NC(=O)C2(C)CC3c4ccccc4C2c2ccccc23)c1 (stereo unspecified),-

# Source: PubChem
